Inconclusive results are not listed. Unmarked numbers belong to inactive results. Active and inactive are the calls of the source. Calls follow the shape of the dose curve; as a rule, active = well fitted cell-killing curve with a large enough effect in the repeat runs; inconclusive = weak or mixed curves, or effect the other way; inactive = flat fitted curve, though single readings scatter.
Assay: cAMP Responsive Elements (CRE) small molecule agonists, cell-based qHTS assay: qHTS cell viability counter screen (AID 2060914);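 also: viability read after 3 h of compound exposure; nearly all actives have a fitted effect of over 50% in size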
Conditions: CRE-bla HEK293T viability, CellTiter-Glo luminescence, 5 h; series mostly up to 92.4 µM; activity change, negative = cytotoxicity: at the top concentration
Excerpt: National Center for Advancing Translational Sciences [NCATS]
Division of Preclinical Innovation [DPI]
U.S. Environmental Protection Agency [EPA]
National Institutes of Environmental Health Sciences [NIEHS]
National Toxicology Program [NTP]
U.S. Food and Drug Administration [FDA]
CREB (cyclic-AMP Responsive Element Binding Protein) is a cellular transcription factor. It binds to certain DNA sequences called cAMP Responsive Elements (CRE) and regulates the transcription of the genes. […] This cell line can be used to find agonists/antagonists of the cyclic AMP signaling pathway. The activation of the report gene under culture conditions can be detected by fluorescence intensity. This cell line has been used to screen the Tox21 10K compound library to identify agonists that induce oxidative stress. The cytotoxicity of the Tox21 compound library against the CRE-bla cell line was tested in parallel by measuring the cell viability using CellTiter-Glo assay (Promega, Madison, WI) in the same wells.
Tox21 Assay Protocol Summary:
CRE-bla Hek 293T cells were suspended in assay medium (DMEM containing 10% dialyzed FBS, 0.1 mM NEAA, 1 mM sodium pyruvate and 25 mM HEPES) and dispensed at 2,000 cells/5 uL /well into 1536-well black wall/clear bottom plates using a Multidrop Combi (ThermoFisher Scientific, Waltham, MA) dispenser. After the assay plates were incubated at 37 C/5% CO2 for 18 hrs, 23 nL of compounds dissolved in DMSO, positive controls or DMSO only was transferred to the assay plate by a pintool workstation (Kalypsys, San Diego, CA). After the plates were incubated at 37 C/5% CO2 for 3 hrs, 1 uL of LiveBLAzer B/G FRET substrate (Invitrogen, Carlsbad, CA) was added to each well using Bioraptr Flying Reagent Dispenser (FRD, Aurora Discovery, San Diego, CA). The plates were incubated at room temperature for 2 h, then fluorescence intensities were measured using an Envision plate reader (PerkinElmer, Shelton, CT) at Excitation 405nm, Emission 460nm and 530nm. The % activity was determined from the ratio of 460nm/530nm. For cell viability readout that measures cytotoxicity, 4 uL /well of CellTiter-Glo reagent was added into the assay plates using Bioraptr FRD. After 30 min incubation at room temperature, the luminescence intensity in the assay plates was measured using a ViewLux (PerkinElmer, Shelton, CT) plate reader.
% is scaled to controls: 0 for no effect and ±100 for the full control effect; potency is read from the fitted curve at half-maximal effect.

Row | SMILES | Potency | activity change, negative = cytotoxicity
1 | Nc1cc(-c2ccncc2)c[nH]c1=O | inactive | 
2 | CC12CCC(C1)C(C)(C)C2O (stereo not given) |  | 12.1%
3 | O=C(O)c1cccc(C[C@@H]2COc3ccc(OCc4nc5cc(F)ccc5s4)cc3[C@@H]2O)c1 |  | -0.394%
4 | CC(=O)OCC(=O)[C@@]12N=C(C)O[C@@H]1C[C@H]1[C@@H]3CCC4=CC(=O)C=C[C@]4(C)[C@H]3[C@@H](O)C[C@@]12C | inactive | 
5 | CC(=O)OCCC(C)CC(C)(C)C (stereo not given) |  | 3.13%
6 | CCN(CC)C(=O)c1cc(S(=O)(=O)Cc2ccccc2)c(N2CCC(c3ccccc3)CC2)cc1N(CC)CCN(C)C |  | -21% [at 42.5 µM]
7 | CC(=O)Nc1ccc(C)cc1C |  | -2.78%
8 | COc1cccc(Br)c1 |  | -5.18%
9 | CCCOC(OCCC)OCCC |  | 0.742%
10 | CCCCCCCC[N+](CCCCCCCC)(CCCCCCCC)CCCCCCCC | 30.6 µM (active) | 
11 | C=CC(=O)OCC(Br)CBr (stereo not given) |  | 1.14%
12 | CC(C)[C@H]1CC[C@H](C)C[C@@H]1O |  | -0.914%
13 | O=C(OCC1CCC2OC2C1)C1CCC2OC2C1 (stereo not given) | inactive | 
14 | O=C(O)c1ccccc1[N+](=O)[O-] |  | -0.417%
15 | c1ccc2cc3c(ccc4ccccc43)cc2c1 | inactive | 
16 | CCCCC(CC)COC(=O)c1ccc(C(=O)OCC(CC)CCCC)cc1 (stereo not given) |  | 1.15%
17 | CC(C)NC(=O)c1ccccc1N |  | 1.35%
18 | CC1=CC[C@H]2C[C@@H]1C2(C)C | inactive | 
19 | CCCCOCC |  | 4.52%
20 | Nc1ccccc1Nc1ccccc1 |  | -10.1%

Row | SMILES | Potency | activity change, negative = cytotoxicity
21 | O=CN1CCCCC1 |  | 15%
22 | CCNC(=O)N1CCN(CCCC(c2ccc(F)cc2)c2ccc(F)cc2)CC1 |  | -2.42% [at 42.5 µM]
23 | CC/C=C\CCOC(=O)CC |  | 3.91%
24 | Cc1c(N)cccc1N |  | 5.54%
25 | CCCNC(=O)NS(=O)(=O)c1ccc(Cl)cc1 | inactive | 
26 | C=CC(=O)O |  | 0.883% [at 42.5 µM]
27 | CC(C)Cc1ccc(C(C)C(=O)O)cc1 (stereo not given) | inactive | 
28 | CNC(=S)N(C)C | inactive | 
29 | C[C@H](CCC(=O)O)[C@H]1CC[C@H]2[C@@H]3CC[C@@H]4C[C@H](O)CC[C@]4(C)[C@H]3C[C@H](O)[C@]12C |  | 18.4%
30 | O=C(CCOCCOCCOCCOCCC(=O)Nc1c(I)cc(I)c(C(=O)O)c1I)Nc1c(I)cc(I)c(C(=O)O)c1I |  | 0.16% [at 42.5 µM]
31 | COc1ccc(OC(=O)N(CC(=O)O)Cc2ccc(OCCc3nc(-c4ccccc4)oc3C)cc2)cc1 |  | 9.62% [at 42.5 µM]
32 | CC(C)(C)c1ccc(C(=O)CCCCl)cc1 |  | -8.59% [at 42.5 µM]
33 | COc1ccc(C#N)cc1 |  | -0.0443%
34 | CC(=O)c1cccnc1 |  | -4.98%
35 | Nc1nc2ncc(CNc3ccc(C(=O)N[C@@H](CCC(=O)O)C(=O)O)cc3)nc2c(=O)[nH]1 | inactive | 
36 | O=C(O)COCCN1CCN(C(c2ccccc2)c2ccc(Cl)cc2)CC1 (stereo not given) | inactive | 
37 | N#Cc1ccc(C/C(=N/NC(=O)Nc2ccc(OC(F)(F)F)cc2)c2cccc(C(F)(F)F)c2)cc1 |  | -6.25%
38 | COc1ccc(-c2coc3cc(O)ccc3c2=O)cc1 |  | 1.29%
39 | O=C(O)C(O)[C@H](O)[C@@H](O)[C@H](O)[C@H](O)CO (stereo not given in full) |  | 1.1%
40 | Cn1cc(S(C)=O)c(=O)c2ccc(F)cc21 (stereo not given) |  | -4.14% [at 42.5 µM]
